# Hits are enriched below; roughly 7.4% of the tested compounds scored in any of these assays.
# SMN2 splice enh: increases expression of the SMN2 splice variant. HEK293 SMN2-luciferase splicing reporter, luminescence, 30-36 h. Potency, µM (series often up to 46.1 µM), for the others: at the highest dose activity change, positive = activation, actives largely listed as activators. 210,000 compounds, 2.8% hits. AID 1458; further: % of control where 0% means no effect; nearly all actives have a fitted effect of over 55% in size
#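 qHTS luciferase splicing reporter: luminescence rises when SMN2 exon 7 is included in transfected HEK293 cells. Compound exposure lasted 30-36 h at 37C, with 4.5 mM final sodium butyrate as control, followed by a ONE-Glo read.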
# ELG1 genotoxic: genotoxicity induction in ELG1-luciferase HEK293T cells; HEK293T ELG1-luciferase reporter, luminescence, 16 h; Potency, µM (top dose mostly 46 µM), without a hit: top-dose activity change, positive = activation, most hits filed as activators; 330,000 compounds, 1.3% hits; further: % of control where 0% means no effect; nearly all actives have a fitted effect of over 60% in size
#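 Genotoxic stress is detected as increased luminescence from luciferase-tagged ELG1 in HEK293T cells, measured with ONE-Glo after a 16 hr treatment at 37 °C.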
# FLuc modulator: counter-screen for miR-21 project: firefly luciferase inhibitors or activators; P08659; purified FLuc, Km substrates, luminescence inhibition; Potency, µM (highest dose often 57.5 µM), for inactives: at the top dose activity change, negative = inhibition, actives largely listed as inhibitors; 360,000 compounds, 6.9% hits; AID 588342;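 further: plate controls were vehicle for no effect and reference inhibitor for full effect; nearly all actives have a fitted effect of over 55% in size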
# Target sequence (P08659 whole entry, looked up): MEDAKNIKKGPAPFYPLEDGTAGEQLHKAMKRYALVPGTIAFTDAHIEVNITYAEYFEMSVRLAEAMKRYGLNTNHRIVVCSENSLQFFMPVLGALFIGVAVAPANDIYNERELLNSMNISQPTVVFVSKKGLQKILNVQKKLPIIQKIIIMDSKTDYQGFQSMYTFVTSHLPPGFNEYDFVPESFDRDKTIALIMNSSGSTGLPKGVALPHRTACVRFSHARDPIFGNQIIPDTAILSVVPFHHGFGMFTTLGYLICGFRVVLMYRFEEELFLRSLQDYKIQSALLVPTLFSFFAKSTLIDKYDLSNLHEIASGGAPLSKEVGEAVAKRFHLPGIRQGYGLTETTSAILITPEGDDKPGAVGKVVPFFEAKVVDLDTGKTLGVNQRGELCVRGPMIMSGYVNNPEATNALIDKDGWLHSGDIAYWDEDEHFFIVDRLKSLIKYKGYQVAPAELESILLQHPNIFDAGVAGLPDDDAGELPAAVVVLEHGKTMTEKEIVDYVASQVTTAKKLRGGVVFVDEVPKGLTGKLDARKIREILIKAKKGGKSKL
#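 Purified P. pyralis luciferase, 10 nM final, with Km-level 10 uM D-luciferin and 10 uM ATP in 50 mM Tris acetate pH 7.5, 10 mM Mg acetate, 0.01% Tween-20, 0.05% BSA; 6-point qHTS titration about 60 µM downward; luminescence read.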
# NPC1 prom act: NPC1 promoter activation; Huh7 NPC1 promoter luciferase reporter, 24 h; Potency, µM (series often up to 9.22 µM), for inactives: at the highest dose activation, usual class: activators; 320,000 compounds, 2.4% hits; further: % of control where 0% means no effect; nearly all actives have a fitted effect of over 60% in size
#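 Compounds in DMSO were transferred onto Huh7 NPC1-luciferase reporter cells pre-incubated 2 h; after 24 h at 37 °C, Amplite reagent was dispensed and luminescence recorded 10 min later.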
# Rab9 prom act: activators of Rab9 promoter | Potency, µM (series often up to 9.22 µM), for the others: at the top dose activation, negative = inhibition, hits mostly activators | 320,000 compounds, 2.8% hits | Huh7 Rab9 promoter-luciferase reporter, luminescence, 24 h; further: % of control where 0% means no effect; nearly all actives have a fitted effect of over 60% in size
#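 Promoter activation is measured as luciferase luminescence in Huh7 cells stably transfected with a Rab9 promoter–luciferase construct, following 24 h compound exposure at 37 °C and 10 min reagent incubation at ambient temperature.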
# The depositor's hits bear a star; ? = inconclusive; / = not tested or not shown; [ ] = another dose, or the depositor's remark. The call rests on the fitted dose curve; in most records, active means well fitted curve in the direction sought with a large enough effect; inconclusive means small, poorly fitted or top-dose-only effect, or another doubt; inactive means no such curve, though single readings can be large; an effect the other way counts as inactive or inconclusive. Potency means the concentration at half of the fitted maximal effect.
SMILES,SMN2 splice enh,ELG1 genotoxic,FLuc modulator,NPC1 prom act,Rab9 prom act
C/C(=N\Nc1nc2ccccc2[nH]1)c1ccc(N2CCOCC2)cc1,?,10%,1.1µM*,4µM*,?
CCOC(=O)C1CCN(C(=O)Cn2nc(C)n3c(cc4sccc43)c2=O)CC1,22%,/,4%,/,/
CN(Cc1cc(Br)cc(Br)c1O)Cc1c(O)ccc2ccccc12,-3%[9.22 µM],/,/,/,/
COC(=O)CCCn1nc(NC(=O)COc2ccc(F)cc2)cc1C,/,-1%,0%,-3%,-1%
Cc1nnc(NC(=O)c2ccc(-c3ccc(Cl)cc3)o2)s1,/,4%,-14%,0%,8%
COc1ccccc1NC(=O)c1ccc2c(Cl)c3c(nc2c1)CCCC3,1%,/,7.6µM*,/,/
Nc1ccc(Nc2nc3ccccc3[nH]2)cc1,/,0%,-22%,2%,3%
O=[N+]([O-])c1ccc(O)c(-c2nn[nH]n2)c1,-3%,?,27µM*,13%,27%
Cc1ccc2nc(-c3ccc(Cl)c(NC(=O)c4cccnc4)c3)oc2c1,-4%,/,0.6µM*,/,/
CCOc1ccc(S(=O)(=O)Nc2ccc(C(=O)NCc3ccncc3)cc2)cc1,/,-2%,6%,-2%,-4%
N#C/C(=N\Nc1ccc([N+](=O)[O-])cc1)C(=N)N1CCOCC1,/,?,?,?,2.8µM*
COc1ccc(N2CC(O)=C(c3nc(-c4ccc(Br)cc4)cs3)C2=N)cc1,-7%,10%,-2%,0%,0%
COC(=O)c1ccc(N2CCC(C)CC2)c(N)c1,7%,18µM*,12µM*,?,?
Nc1ccc(Oc2cc(N)cc(Oc3ccccc3)c2)cc1,/,?,6µM*,2µM*,?
CCc1ccc(NC(=O)COc2ccc(F)cc2C(=O)c2cnn(-c3ccccc3)c2)cc1,/,14%,11µM*,13%,?
Nc1nc(-c2ccc(Br)cc2)cs1,?,?,19µM*,?,?
COc1ccc(NC(=O)c2csc(Cc3ccccc3)n2)cc1,-15%,?,6.7µM*,26%,?
O=C(O)c1ccc(-c2cccc([N+](=O)[O-])c2)o1,/,-3%,-16%,-1%,0%
C/C(=N\NC(=O)c1ccccc1F)c1ccc(C#N)cc1,?,?,?,?,4µM*
O=c1c2ccccc2nc2ccc(NCc3cccs3)nn12,16µM*,-20%,8.5µM*,3.5µM*,1.6µM*
O=C(O)c1cc(NN=C2c3ccccc3-c3ccccc32)ccc1Cl,/,1%,?,-3%,0%
O=C(Nc1nnc(-c2ccccc2F)s1)c1cccnc1,?,?,9.5µM*,2.2µM*,2µM*
COC(=O)c1ccc(NC(=O)CN(c2ccc(OC)cc2)S(C)(=O)=O)cc1,?,?,15µM*,?,2.5µM*
Cc1ccc(NC(=O)CSc2n[nH]c(-c3ccncc3)n2)cc1,7%,-3%,?,0%,0%
CCOC(=O)c1cccc(NC(=O)C2CCCN(S(=O)(=O)c3ccc4c(c3)oc(=O)n4C)C2)c1 (stereo unspecified),-9%,/,-2%,/,/
SMILES,SMN2 splice enh,ELG1 genotoxic,FLuc modulator,NPC1 prom act,Rab9 prom act
O=C(CSc1nnc(NC(=O)c2ccccc2[N+](=O)[O-])s1)NCC1CCCO1 (stereo unspecified),/,2%,17µM*,6%,4%
Cc1ccc(S(=O)(=O)Nc2ncnc3sc(C)c(C)c23)cc1,/,-6%,-3%,-6%,0%
Cc1ccc(N)cc1[N+](=O)[O-],-12%,/,/,/,/
CCc1ccc2nc(N3CCC(C(=O)O)CC3)sc2c1,?,/,0.21µM*,/,/
Cc1ccc(C(C)C)c(OCc2nn(CC(=O)c3ccc(OC(F)F)cc3)c3[n+]2CCCCC3)c1,-44%,-23%,1%,0%,-4%
O=C(CCS(=O)(=O)c1cc2c3c(c1)CCN3C(=O)CC2)NCc1ccc(F)cc1,/,/,-1%,/,/
CCCCOc1ccc(/C=C2/Sc3ccccc3C2=O)cc1,16µM*,8%,3.4µM*,3%,28%
O=C(Cc1ccccc1)NCC(=O)N1CCC2(CC1)NCCc1[nH]cnc12,/,0%,3%,-2%,0%
COc1ccc(NC(=O)N2CCCc3ccccc32)cc1,-6%,21%,?,13%,5%
Cc1ccc(-c2nc3cc(N)ccc3o2)c(C)c1,?,2.6µM*,0.67µM*,?,0.56µM*
Cc1ccc(S(=O)(=O)CC(=O)Nc2nc3ccccc3s2)cc1,/,-1%,-7%,-6%,2%
O=C(O)c1cc2c(cc1S(=O)(=O)O)[C@H]1[C@@H](C3[C@H]2[C@@]2(Cl)C(Cl)=C(Cl)C3(Cl)C2(Cl)Cl)[C@]2(Cl)C(Cl)=C(Cl)C1(Cl)C2(Cl)Cl (stereo partly specified),-4%[9.22 µM],/,/,/,/
CC(=O)N1CCN(C(=O)c2cccc(S(=O)(=O)N3c4ccccc4CC3C)c2)CC1 (stereo unspecified),/,-1%,/,/,/
COc1ccc(-c2csc(-c3cccs3)n2)c(OC)c1,11µM*,2.1µM*,3.4µM*,?,1.3µM*
COc1ccccc1OCCNC(=O)CN1C(=O)NC2(CCCC2)C1=O,/,1%,2%,-1%,-4%
CCC(Sc1nnnn1C)C(=O)Nc1ccc(C(C)=O)cc1 (stereo unspecified),?,18µM*,?,23%,?
O=C(CCSc1ccccc1)Nc1nc2c(s1)CCCC2,8%,23µM*,19µM*,30%,28%
CC(Sc1ncnc2c1cnn2-c1ccccc1)C(=O)NCC1CCCO1 (stereo unspecified),/,2%,?,-5%,-4%
CC(C)(C)OC(=O)N1CCN(C(=O)c2[nH]cnc2C(=O)Nc2cccc(Cl)c2)CC1,/,-2%,-2%,1%,1%
CCOc1ccc2nc(NC(=O)CSCC(=O)Nc3cc(C)on3)sc2c1,/,?,?,?,3.2µM*
CC(C)NC(=O)c1ccc(-c2ccccc2C(F)(F)F)o1,?,10%,?,22%,25%
Cn1cnc2cc(NCc3ccc(Cl)cc3)ccc21,/,?,17µM*,2.5µM*,0.89µM*
Cc1ccc(CSCc2nc3ccccc3[nH]2)cc1,-17%,-2%,?,10%,4%
COc1cccc(NC(=O)c2cnn(-c3ccccc3)c2C)c1,/,1.8µM*,1.5µM*,?,13µM*
C/C(=N\NC(=O)c1ccccc1[N+](=O)[O-])c1ccc(Br)s1,0%,3%,1%,-2%,-3%
Cc1ccc(C)c(OCc2cc(C(=O)N3CCNC(=O)C3)no2)c1,/,0%,6%,-6%,11%
O=C(Nc1ncc(Cc2ccc(Cl)cc2)s1)c1ccc2c(c1)CC(c1ccccc1)OC2=O (stereo unspecified),-6%,/,0%,/,/
O=C(NCc1cccnc1)c1nn(-c2ccc(F)cc2)nc1CO,-37%,/,-8%,/,/
